± gives the standard deviation of the averaged measurements.
How the values were obtained:
Test in all cases: cell viability (% of vehicle); higher = less cytotoxic
Details in all cases: 10 µM; 72 h
HCI01 = test system: HCI01 (cells of a triple-negative basal-like breast cancer xenograft)
HCI03 = test system: HCI03 (cells of an ER-positive luminal breast cancer xenograft)
HCI09 = test system: HCI09 (cells of a triple-negative luminal androgen receptor type breast cancer xenograft)
HCI11 = test system: HCI11 (cells of an ER-positive luminal breast cancer xenograft)
HCI13 = test system: HCI13 (cells of an ER-positive luminal breast cancer xenograft)
HCI16 = test system: HCI16 (cells of a triple-negative basal-like breast cancer xenograft)
UCD52 = test system: UCD52 (cells of a triple-negative basal-like breast cancer xenograft)
WHIM2 = test system: WHIM2 (cells of a triple-negative basal-like breast cancer xenograft)
WHIM30 = test system: WHIM30 (cells of a triple-negative basal-like breast cancer xenograft)
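Note: PDX cells carrying CMV promoter-driven luciferase, viability read as total photon flux per second by IVIS imaging following D-luciferin, vehicle control 0.1% DMSO.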

Compound | cell viability (HCI01) | cell viability (HCI03) | cell viability (HCI09) | cell viability (HCI11) | cell viability (HCI13) | cell viability (HCI16) | cell viability (UCD52) | cell viability (WHIM2) | cell viability (WHIM30)
CCC1OC(=O)C(C)C(OC2CC(C)(OC)C(O)C(C)O2)C(C)C(OC2OC(C)CC(N(C)C)C2O)C(C)(OC)CC(C)C(=O)C(C)C(O)C1(C)O (centres undefined) [Clarithromycin] | 112 ± 5.1 | 137 | 94.7 ± 19 | 116 | 125 ± 11 | 96.6 | 95.5 ± 8.8 | 104 ± 10 | 113 ± 22
CO[C@H]1/C=C/O[C@@]2(C)Oc3c(C)c(O)c4c(c3C2=O)C2=NC3(CCN(CC(C)C)CC3)NC2=C(NC(=O)/C(C)=C\C=C\[C@H](C)[C@H](O)[C@@H](C)[C@@H](O)[C@@H](C)[C@H](OC(C)=O)[C@@H]1C)C4=O [Rifabutin] | 56.1 ± 34 | 116 | 57.3 ± 27 | 83.2 | 113 ± 16 | 121 | 81.2 ± 1.8 | 79.1 ± 27 | 143 ± 7.7
Cc1ncc([N+](=O)[O-])n1CCO [Metronidazole] | 91.9 ± 32 | 135 | 90.8 ± 28 | 89.6 | 104 ± 9 | 133 | 77.3 ± 7.2 | 81 ± 16 | 131 ± 4.7
CCC1=CC2CN(C1)Cc1c([nH]c3ccccc13)C(C(=O)OC)(c1cc3c(cc1OC)N(C)C1C(O)(C(=O)OC)C(OC(C)=O)C4(CC)C=CCN5CCC31C54)C2.O=C(O)C(O)C(O)C(=O)O.O=C(O)C(O)C(O)C(=O)O (centres undefined) [Vinorelbine ditartrate] | 106 ± 17 | 112 | 65.2 ± 5.9 | 109 | 39 ± 7.7 | 122 | 55.7 ± 4 | 57.2 ± 2.2 | 95.5 ± 16
CC(C)C(=O)Nc1ccc([N+](=O)[O-])c(C(F)(F)F)c1 [Flutamide] | 136 ± 7.3 | 139 | 71.8 ± 8 | 125 | 97.9 ± 8.4 | 78.4 | 78.9 ± 5.1 | 112 ± 33 | 116 ± 6.6
CC(=O)Nc1ccccc1 [Acetanilide] | 76.6 ± 44 | 163 | 99.2 ± 7.3 | 81.8 | 110 ± 8.1 | 138 | 75.2 ± 13 | 126 ± 14 | 
Cl.Nc1ncnc2nc[nH]c12 [Adenine HCl] | 124 ± 9.7 | 126 | 112 ± 4.7 | 117 | 87.7 ± 10 | 147 | 165 ± 5.9 | 106 ± 4.3 | 101 ± 7.6
CC(=O)Oc1cc(C(F)(F)F)ccc1C(=O)O [Triflusal] | 108 ± 22 | 129 | 97 ± 13 | 101 | 107 ± 1.9 | 98.4 | 76 ± 3.1 | 107 ± 17 | 85.4 ± 4.2
CC(C)(C)C(=O)C(Oc1ccc(Cl)cc1)n1ccnc1 (centres undefined) [Climbazole] | 152 ± 37 | 115 | 89.7 ± 16 | 98.8 | 86.4 ± 8.3 | 131 | 96 ± 10 | 121 ± 6.3 | 120 ± 8.6
Nc1nccs1 [Aminothiazole] | 147 ± 24 | 105 | 101 ± 3.2 | 117 | 98.3 ± 7.8 | 136 | 91.8 ± 5.1 | 116 ± 5.8 | 105 ± 18
CN1CCCN=C1C=Cc1cccs1.O=C(O)c1cc2ccccc2c(Cc2c(O)c(C(=O)O)cc3ccccc23)c1O [Pyrantel Pamoate] | 82.3 ± 44 | 117 | 114 ± 12 | 101 | 146 ± 13 | 109 | 99.5 ± 12 | 95.8 ± 17 | 130 ± 3
COc1cc2nc(N3CCN(C(=O)C4CCCO4)CC3)nc(N)c2cc1OC.Cl.O.O (centres undefined) [Terazosin HCl] | 137 ± 8 | 116 | 110 ± 19 | 101 | 104 ± 2 | 123 | 85.8 ± 15 | 113 ± 5.9 | 114 ± 12
CC(=O)O[C@H]1C(=O)[C@@]2(C)[C@H]([C@H](OC(=O)c3ccccc3)[C@]3(O)C[C@H](OC(=O)[C@H](O)[C@@H](NC(=O)c4ccccc4)c4ccccc4)C(C)=C1C3(C)C)[C@]1(OC(C)=O)CO[C@@H]1C[C@@H]2O [Paclitaxel (Taxol)] | 124 ± 7.2 | 92.4 | 95 ± 4.1 | 96.5 | 100 ± 8.8 | 156 | 66.2 ± 4.7 | 92.9 ± 12 | 114 ± 7.4
CO[C@H]1O[C@@H]2O[C@@]3(C)CC[C@H]4[C@H](C)CC[C@@H]([C@H]1C)[C@@]24OO3 [Artemether (SM-224)] | 102 ± 17 | 111 | 79.3 ± 25 | 74.7 | 84.1 ± 3.5 | 123 | 77 ± 4.6 | 117 ± 3.2 | 99.8 ± 3.1
Nc1nc(=O)c2nc(CNc3ccc(C(=O)NC(CCC(=O)O)C(=O)O)cc3)cnc2[nH]1 (centres undefined) [Folic acid] | 103 ± 21 | 118 | 97.5 ± 12 | 85.3 | 101 ± 2.8 | 117 | 92.4 ± 23 | 96.1 ± 4.2 | 101 ± 8.4
CCC(=O)NCCC1CCc2ccc3c(c21)CCO3 (centres undefined) [Ramelteon] | 98.9 ± 7 | 113 | 94 ± 8.3 | 93 | 94 ± 20 | 81.6 | 80.6 ± 1.4 | 80.7 ± 9.9 | 103 ± 3.4
Nc1[nH]c(=O)ncc1F [Flucytosine] | 106 ± 1.6 | 137 | 94.7 ± 12 | 93.1 | 135 ± 4.5 | 94.7 | 81.4 ± 1.5 | 93.72 ± 0.49 | 82.1 ± 1.3
Cc1ncc([N+](=O)[O-])n1CC(O)CCl (centres undefined) [Ornidazole] | 94.9 ± 14 | 115 | 96 ± 7.9 | 83.2 | 111 ± 18 | 105 | 85.1 ± 4.3 | 88.1 ± 8.4 | 108 ± 10
O=C(O)c1ccc2c(c1)nc(Nc1cccc(Cl)c1)c1ccncc12 [CX-4945 (Silmitasertib)] | 115 ± 62 | 111 | 28.5 ± 13 | 137 | 192 ± 22 | 106 | 78 ± 8.1 | 99.48 ± 0.45 | 79.9 ± 14
CCCc1nc(C)c2c(=O)nc(-c3cc(S(=O)(=O)N4CCN(CC)CC4)ccc3OCC)[nH]n12 [Vardenafil] | 98.2 ± 24 | 169 | 113 ± 14 | 97.3 | 102 ± 5.5 | 127 | 109 ± 12 | 97.77 ± 0.38 | 107 ± 1.9
CCN(CC)CCOC(=O)C(c1ccccc1)c1ccccc1.Cl [Adiphenine HCl] | 93.1 ± 17 | 129 | 99.2 ± 22 | 94.9 | 57.1 ± 3.2 | 110 | 92.2 ± 7.6 | 92.4 ± 9.5 | 117 ± 17
COc1c(C)c2c(c(O)c1CC=C(C)CCC(=O)OCCN1CCOCC1)C(=O)OC2 [Mycophenolate Mofetil] | 141 ± 31 | 106 | 86.9 ± 23 | 103 | 81.8 ± 11 | 86.2 | 91.4 ± 22 | 112 ± 7.2 | 130 ± 30
CC1C=CC=CC=CC=CC=CC=CC=CC(OC2OC(C)C(O)C(N)C2O)CC2OC(O)(CC(O)CC(O)C(O)CCC(O)CC(O)CC(=O)OC(C)C(C)C1O)CC(O)C2C(=O)O (centres undefined) [Amphotericin B] | 108 ± 19 | 116 | 105 ± 2.6 | 109 | 107 ± 18 | 107 | 82.2 ± 5.4 | 95.2 ± 23 | 127 ± 1.4
CC(C(=O)O)c1ccc2c(c1)[nH]c1ccc(Cl)cc12 (centres undefined) [Carprofen] | 175 ± 51 | 107 | 112 ± 6 | 95.3 | 102.2 ± 0.8 | 138 | 113 ± 3.4 | 152 ± 30 | 117.4 ± 0.51
O=P(O)(O)C(O)(Cn1ccnc1)P(=O)(O)O [Zoledronic Acid] | 134 ± 17 | 135 | 88.4 ± 13 | 172 | 75.2 ± 8.7 | 94.7 | 60.6 ± 1.4 | 68.7 ± 15 | 107 ± 21
OCC(O)CN1CCN(c2ccccc2)CC1 (centres undefined) [Dropropizine] | 97.2 ± 14 | 129 | 89.7 ± 11 | 90.3 | 66 ± 10 | 94.3 | 98.7 ± 2.5 | 99.3 ± 20 | 101.7 ± 0.4
CN1C(C(=O)Nc2ccccn2)=C(O)c2ccccc2S1(=O)=O [Piroxicam] | 103 ± 9.8 | 102 | 53.8 ± 29 | 133 | 103 ± 3.6 | 90.5 | 88.27 ± 0.58 | 91.5 ± 17 | 117 ± 13
CN(C)C(=O)COC(=O)Cc1ccc(OC(=O)c2ccc(N=C(N)N)cc2)cc1.CS(=O)(=O)O [Camostat Mesilate] | 105 ± 24 | 133 | 85.2 ± 6.6 | 70.7 | 109 ± 5.7 | 112 | 99.8 ± 6.7 | 108 ± 5.9 | 110 ± 5.2
CCOC(=O)C(CCc1ccccc1)NC(C)C(=O)N1C(=O)N(C)CC1C(=O)O.Cl (centres undefined) [Imidapril HCl] | 105 ± 8.3 | 113 | 99.8 ± 7.1 | 102 | 126 ± 1.4 | 94.2 | 78 ± 3.8 | 105 ± 3.3 | 104 ± 10
OCCOc1ccc(C(=C(CCCl)c2ccccc2)c2ccccc2)cc1 [Ospemifene] | 117 ± 33 | 139 | 99.6 ± 30 | 106 | 91 ± 2.3 | 146 | 86.3 ± 1.5 | 78.5 ± 5.9 | 148 ± 10

From the supplement of paper PMC6992640
